MCF10A rerep: A quantitative high throughput screen for small molecules that induce DNA re-replication in MCF 10a normal breast cells; AID 624296, 2012; Potency, µM (doses to about 46.1 µM), for inactives: top-dose activity, positive = re-replication, most hits filed as activators; 2.9% of 350,000 active; MCF 10A DNA re-replication, Hoechst nuclear intensity, 48 h; also: potency is read from the fitted curve at half-maximal effect; % of control where 0% means no effect; nearly all actives have a fitted effect of over 50% in size
KB-V1 cytotox: qHTS assay for MDR1-selective chemotherapeutics: Primary screen using the drug-selected MDR subline cells KB-V1; 3.4% of 400,000 active; AID 1347076, 2019; KB-V1 MDR cells viability, CellTiter-Glo, 72 h; Potency, µM (series often up to 46.1 µM), hits mostly cytotoxic; also: potency is read from the fitted curve at half-maximal effect; % is scaled to controls: 0 for no effect and ±100 for the full control effect; nearly all actives have a fitted effect of over 60% in size
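Following 72 h at 37 degrees C with compound, KB-V1 cell viability was read by CellTiter-Glo luminescence, medium being phenol-red-free DMEM plus 10% FBS; concentration-response parameters came from normalized, curve-fitted qHTS data.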
SW480 rereplic: A quantitative high throughput screen for small molecules that induce DNA re-replication in SW480 colon adenocarcinoma cells; SW480 DNA re-replication, Hoechst DNA content imaging, 48 h; Potency, µM (top dose mostly 46.1 µM), for the others: at the highest dose re-replication activation, hits mostly activators; 1.8% of 340,000 active; also: potency is read from the fitted curve at half-maximal effect; % of control where 0% means no effect; nearly all actives have a fitted effect of over 55% in size
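Treated cells incubate 48 hr (37 C, 5% CO2), are stained 40 min with Hoechst, and nuclear fluorescence is enumerated; a rise in nuclei with high DNA signal marks re-replication.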
D3 antag: qHTS of D3 Dopamine Receptor Antagonist: qHTS. D(3) dopamine receptor (Homo sapiens), P35462. D3R cells, DiscoveRx beta-arrestin luminescence, antagonist mode; active compounds read low. max response, negative = inhibition, %. 2.5% of 360,000 active. AID 652054, 2013; in the data active = max response below about -50%; inconclusive = no clear call, values can overlap the other calls; also: % is scaled to controls: 0 for no effect and ±100 for the full control effect
Target sequence (P35462 whole entry, looked up): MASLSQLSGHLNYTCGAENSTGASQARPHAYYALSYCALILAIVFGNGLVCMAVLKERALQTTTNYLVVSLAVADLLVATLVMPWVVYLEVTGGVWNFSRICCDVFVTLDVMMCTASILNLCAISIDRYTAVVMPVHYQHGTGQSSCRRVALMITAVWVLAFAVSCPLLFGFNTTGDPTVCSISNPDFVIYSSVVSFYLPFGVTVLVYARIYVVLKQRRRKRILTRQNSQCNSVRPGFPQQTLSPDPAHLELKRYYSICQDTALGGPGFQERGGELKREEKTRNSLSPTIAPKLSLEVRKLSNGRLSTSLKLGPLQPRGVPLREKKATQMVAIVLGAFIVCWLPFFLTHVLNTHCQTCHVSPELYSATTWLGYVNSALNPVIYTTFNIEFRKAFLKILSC
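Cells expressing the human receptor were seeded at 1500 cells/well, incubated overnight at 37 degrees C in 5% CO2, then exposed to library compounds with dopamine controls for 90 minutes at 37 degrees C before luminescent detection.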
KB-3-1 tox: qHTS assay for MDR1-selective chemotherapeutics: Primary screen using the parental adenocarcinoma cell KB-3-1. KB-3-1 viability, CellTiter-Glo ATP luminescence, 72 h. Potency, µM (titrated, usually from 46.1 µM), hits mostly cytotoxic. 1.4% of 400,000 active. AID 1347075, 2019; also: potency is read from the fitted curve at half-maximal effect; % is scaled to controls: 0 for no effect and ±100 for the full control effect; nearly all actives have a fitted effect of over 60% in size
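Multi-concentration cytotoxicity screen in KB-3-1 cells grown in DMEM lacking phenol red with 10% FBS. After 72 h at 37 °C with compound, ATP-dependent luminescence was recorded.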
DRD3 agonist: qHTS of D3 Dopamine Receptor Agonist: qHTS. D3R DiscoveRx beta-arrestin cells, luminescence, 90 min. max activation, %. 0.58% of 410,000 active. AID 652048, 2013; in the data active = max activation above about 30%; also: 0% is about no effect
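Agonist-mode cell screen: cells plated at 1500/well and incubated overnight at 37 °C, then exposed to library compounds for 90 min at 37 °C. Detection reagent was added for 30–60 min at room temperature, and luminescence was read.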
The depositor's hits bear a star; i = inactive; ? = inconclusive; nt = not tested or not shown; [ ] = dose if it differs, or a comment. Only some compounds are listed: those with a hit (about 8.9% of all), similar ones and a draw of the others. Unless noted, calls follow the shape of the dose curve; as a rule, active = well fitted curve in the direction sought with a large enough effect; inconclusive = small, poorly fitted or top-dose-only effect, or another doubt; inactive = no such curve, though single readings can be large; an effect the other way counts as inactive or inconclusive.

SMILES	MCF10A rerep	KB-V1 cytotox	SW480 rereplic	D3 antag	KB-3-1 tox	DRD3 agonist
CCCCN1CCC(O)(c2ccccc2)C(C(=O)c2ccccc2)C1 (configuration not stated)	?	i	?	-65.4*	i	-10.0
COC(=O)C1=C(c2ccc(-c3ccccc3)c(F)c2)C[C@@H]2CC[C@H]1N2C(=O)N1CCOCC1	2.7%	i	-4.5%	-23.0	18.4µM*	-3.8
Cc1cc(C)cc(N2C(=O)NC(=O)/C(=C/c3cccn3-c3ccc(Cl)cc3)C2=O)c1	16.4µM*	i	8.7%	-7.0	i	-4.2
C=CCN1C(=O)NC(=O)/C(=C/c2ccc(OC)c(COc3ccc(NC(C)=O)cc3)c2)C1=O	?	?	16.4µM*	-8.0	?	-2.6
CCCN1CCc2cccc3c2[C@H]1Cc1ccc(O)c(O)c1-3	?	?	22.5%	?	i	4.3
COc1cc2c(cc1OC)[C@@]13CCN4CC5=CCOC6CC(=O)N2C1[C@H]6[C@@H]5C[C@@H]43 (some centres not stated)	-3.8%	nt	4.0%	nt	nt	nt
COCCNC(=O)c1c(N)n(CCC(C)C)c2nc3ccccc3nc12	3.26µM*	16.4µM*	?	?	i	-7.6
O=C1NC(=O)C2(Cc3ccccc3N3CCCC32)C(=O)N1c1ccccc1 (configuration not stated)	0.0%	i	-4.6%	-6.7	i	-3.2
CCN(Cc1ccccc1)C(=O)Cn1c(=O)oc2ccccc21	-54.9%	i	-1.0%	-18.2	i	0.5
CCOC(=O)C1(c2ccccc2)CCN(CC(=O)Nc2ccc(C)cc2)CC1	7.5%	?	?	-55.7*	i	-6.2
COc1ccc(OCC(=O)N2CCN(CCc3ccccn3)CC2)cc1	nt	i	nt	nt	i	-7.5
OC1(c2ccc(F)cc2)CC2CCC(C1)N2Cc1nnnn1C1CCCC1 (configuration not stated)	7.2%	i	-9.7%	-109.8*	i	-22.5
CCOC(=O)C1(c2ccccc2)CCN(CCC(=O)Nc2cccc(Br)c2)CC1	?	?	-450.9%	-87.2*	?	-27.1
O=C(COc1ccc(Br)cc1)Nc1ccc(Cl)cc1C(=O)c1ccccc1	nt	nt	nt	nt	nt	4.3
Oc1cc(Cl)cc(Cl)c1Cl	?	i	-39.2%	42.2	i	5.5
O=C(Nc1ccccc1-c1ccc(Cl)cc1)c1cccnc1Cl	nt	nt	nt	nt	nt	-25.7
COc1ccc(-c2cc(-c3ccccc3)[n+](C)c(-c3ccccc3)c2)cc1	13.2%	i	?	-23.4	3.26µM*	-6.6
CC(N)Cc1cn(Cc2ccccc2)c2ccccc12 (configuration not stated)	?	?	?	-8.9	23.1µM*	-14.6
O=C(COc1cc(Cl)ccc1Cl)Nc1ccc(Cl)cc1C(=O)c1ccccc1	nt	nt	nt	nt	nt	-8.5
O=[N+]([O-])/N=C1\NCCN1Cc1ccc(Cl)nc1	nt	nt	nt	nt	nt	10.5
CCCCCl	-2.9%	nt	-1.0%	nt	nt	-11.4
Cc1cccc(CN2C(=O)CN=C(c3ccccc3)c3cc(Cl)ccc32)c1	nt	nt	nt	nt	nt	-12.3
Cc1ccc(CN2C(=O)CN=C(c3ccccc3)c3ccccc32)cc1	-1.7%	18.4µM*	-18.2%	1.7	?	3.8
N#Cc1ccc2nc(-c3ccc(CN4CCC(n5c(=O)[nH]c6ccccc65)CC4)cc3)c(-c3ccccc3)nc2c1	nt	?	nt	-56.5*	?	-8.8

Screening results: PubChem BioAssay, National Center for Advancing Translational Sciences (NCATS)
